# Measurements: PubChem BioAssay AID1571 (National Center for Advancing Translational Sciences (NCATS), 2009)
# Results filed as inconclusive are left out. Values without a mark were called inactive. Active and inactive are the calls of the source. The call rests on the fitted dose curve; in most records, active means well fitted curve in the direction sought with a large enough effect; inconclusive means small, poorly fitted or top-dose-only effect, or effect the other way; inactive means flat fitted curve, though single readings scatter.
# Assay: Total Fluorescence Confirmation Counterscreen for Inhibitors of the Interaction of Thyroid Hormone Receptor and Steroid Receptor Coregulator 2, Fluorescein Fluoroprobe
# Conditions: TRbeta/SRC2-fluorescein mix, total fluorescence interference; series mostly up to 92.2 µM; total fluorescence change, positive = fluorescent: at the top concentration
# In short: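 Counterscreen flagging optical interferers: compound incubated 5 hr at ambient temperature with 0.6 uM human TRbeta LBD, 20 nM fluorescein-SRC2 peptide and 1 uM T3. Readout is total fluorescence computed as S + 2P; concentration-response % activity reported.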
SMILES,"total fluorescence change, positive = fluorescent",Potency
COc1cc(C(c2c(C)[nH][nH]c2=O)c2c(C)[nH][nH]c2=O)ccc1OC(=O)c1ccccc1OC,3.8% [at 184 µM],–
CCOc1ccc(C2=Cc3cc(OC)c(OC)cc3C(=C(Cl)Cl)O2)cc1,-2.95%,–
CN1c2ccccc2C(C)(C)C12C=Nc1c(ccc3ccccc13)O2 (stereo unspecified),8.98%,–
CC(NC(=O)Nc1ccc(O)cc1)(C(F)(F)F)C(F)(F)F,8.06% [at 11.6 µM],–
CCOC(=O)c1cnc2nc(NCc3ccc(OC)c(OC)c3)[nH]n2c1=O,22.6%,–
CCOc1cc(C(c2c(C)[nH][nH]c2=O)c2c(C)[nH][nH]c2=O)ccc1OS(=O)(=O)c1ccc(C)cc1,-13.9%,–
CCOc1ccc(NC(=O)C(c2ccccn2)N(C(=O)CCl)c2ccc(F)cc2)cc1 (stereo unspecified),17.5% [at 5.76 µM],–
Cc1ccc(-c2nc(S(=O)(=O)c3ccc(F)cc3)c(SCC(=O)NCC3CCCO3)o2)cc1 (stereo unspecified),21.4% [at 46.3 µM],–
CCCc1cc(=O)[nH]c(=S)[nH]1,-2.07%,–
CCN(C(=O)C1CCCN(c2ncnc3onc(-c4ccc(F)cc4)c23)C1)c1ccccc1 (stereo unspecified),-23.9% [at 184 µM],–
CS(=O)(=O)c1ccc(C(=O)OCC(=O)NC(=O)C2CCCCC2)cc1[N+](=O)[O-],3.5% [at 0.0112 µM],–
COc1ccc2c(c1)-c1nc(/N=C/c3c(O)ccc4ccccc34)sc1CC2,29.6% [at 5.76 µM],–
Cn1c(CCN2CCCCC2)nc2cc(NS(=O)(=O)c3ccc(Cl)cc3)ccc21,13% [at 0.0112 µM],–
CC1=NN(Cc2ccccc2)C(=O)C1,-15.6%,–
O=C(O)[C@H]1CN(CCCP(=O)(O)O)CCN1,5.7% [at 184 µM],–
Cn1c(-c2ccc(=O)[nH]c2)nc2ccccc21,2.71%,–
COc1ccccc1Nc1cc2ccccc2c(=O)[nH]1,–,44.7 µM [fluorescent] (active)
COc1cc(NC(C)CCCN)c2ncccc2c1 (stereo unspecified),-8.62% [at 184 µM],–
Cc1ccc(OC(=S)Nc2ccc(O)cc2)cc1,-8.24%,–
CCCc1nc2c(=O)n(C)c(=O)nc-2n(C)n1,2.84%,–
Cn1cc[nH]c1=S,0.589%,–
